Experimental data reported in PubChem BioAssay (NCATS).
Inconclusive results are not listed. Active and inactive are the calls of the source. Calls come from the whole dose curve; as a rule, active = well fitted cell-killing curve with a large enough effect; inconclusive = small, poorly fitted or top-dose-only effect, or effect the other way; inactive = flat fitted curve, though single readings scatter.

Columns and labels:
Experiment in all cases: Primary qHTS to identify gynecologic anti-cancer compounds using libraries of approved drugs and bioactive compounds (AID 1345084); note: nearly all actives have a fitted effect of over 55% in size
[1] = system: C33A; conditions: Gynecologic cancer cell panel viability, ATPlite luminescence, 48 h; series mostly up to 57.5 µM
How it was run: (§1)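 Cells, 1,000 per well, plated 16 h, then exposed 48 h at 37 C to compounds. Viability by ATPlite luminescence after 15 min at room temperature.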

[2] = system: CAOV3; conditions: Gynecologic cancer cell panel viability, ATPlite luminescence, 48 h; series mostly up to 57.5 µM
How it was run: as §1

[3] = system: CASKI; conditions: Gynecologic cancer cell panel viability, ATPlite luminescence, 48 h; series mostly up to 57.5 µM
How it was run: as §1

[4] = system: Es-2; conditions: Gynecologic cancer cell panel viability, ATPlite luminescence, 48 h; series mostly up to 57.5 µM
How it was run: as §1

[5] = system: HeLa; conditions: Gynecologic cancer cell panel viability, ATPlite luminescence, 48 h; series mostly up to 57.5 µM
How it was run: as §1

[6] = system: Hek293T; conditions: Gynecologic cancer cell panel viability, ATPlite luminescence, 48 h, control line for the selectivity index; series mostly up to 57.5 µM
How it was run: as §1

[7] = system: JEG-3; conditions: Gynecologic cancer cell panel viability, ATPlite luminescence, 48 h; series mostly up to 57.5 µM
How it was run: as §1

[8] = system: OV90; conditions: Gynecologic cancer cell panel viability, ATPlite luminescence, 48 h; series mostly up to 57.5 µM
How it was run: as §1
% is set by controls: 0 for no effect and ±100 for the full control effect; potency is the fitted concentration of half-maximal effect.

COc1ccc(C2(N(C)C(=O)c3ccc(NC(=O)c4ccco4)cc3)CCOCC2)cc1
inactive: Potency [1] | Potency [2] | Potency [3] | Potency [4] | Potency [5] | Potency [6] | Potency [7] | Potency [8]

COC(=O)c1ccnc(-c2cc(C(=O)Nc3ccc(C4(N)CC4)cc3)ccn2)c1
inactive: Potency [1] | Potency [2] | Potency [3] | Potency [4] | Potency [5] | Potency [6] | Potency [7] | Potency [8]

O=C(Nc1ccccc1)c1ccc(Nc2nnc(-c3ccc(O)cc3)c3ccccc23)cc1
inactive: Potency [1] | Potency [2] | Potency [3] | Potency [4] | Potency [5] | Potency [6] | Potency [7] | Potency [8]

COc1cc(C(=O)O)ccc1NC(=O)C1NC(CC(C)(C)C)C(C#N)(c2ccc(Cl)cc2F)C1c1cccc(Cl)c1F (stereo unspecified)
inactive: Potency [1] | Potency [2] | Potency [3] | Potency [4] | Potency [5] | Potency [6] | Potency [7] | Potency [8]

C[C@@H]1O[C@@H](O[C@H]2CC[C@@]3(C)C(CC[C@]4(C)C3CC=C3[C@@H]5CC(C)(C)CC[C@]5(C(=O)O[C@@H]5O[C@H](CO)[C@@H](O)[C@H](O)[C@H]5O)CC[C@]34C)[C@]2(C)CO)[C@H](O)[C@H](O[C@@H]2O[C@H](CO)[C@@H](O)[C@H](O)[C@H]2O)[C@H]1O (stereo partly specified)
inactive: activity change, negative = cytotoxicity [1] -20.9% [at 11.6 µM] | activity change, negative = cytotoxicity [2] -0.291% [at 11.6 µM] | activity change, negative = cytotoxicity [3] -6.26% [at 11.6 µM] | activity change, negative = cytotoxicity [4] -0.79% [at 11.6 µM] | activity change, negative = cytotoxicity [5] -1.56% [at 11.6 µM] | activity change, negative = cytotoxicity [6] -6.15% [at 11.6 µM] | activity change, negative = cytotoxicity [7] -9.27% [at 11.6 µM] | activity change, negative = cytotoxicity [8] -0.517% [at 11.6 µM]

CCN(c1cc(-c2ccc(CN3CCOCC3)cc2)cc(C(=O)NCc2c(C)cc(C)[nH]c2=O)c1C)C1CCOCC1
inactive: Potency [1] | Potency [2] | Potency [3] | Potency [4] | Potency [5] | Potency [6] | Potency [7] | Potency [8]

COc1ccc(S(=O)(=O)N2CCC[C@H]2C(=O)Nc2cc(C)cc(C)c2)cc1
inactive: Potency [1] | Potency [2] | Potency [3] | Potency [4] | Potency [5] | Potency [6] | Potency [7] | Potency [8]

Cc1cc(-c2ncc(-c3cccnc3)cc2/C=C/c2ccccc2)cnc1-c1cccnc1
inactive: Potency [1] | Potency [2] | Potency [3] | Potency [4] | Potency [5] | Potency [6] | Potency [7] | Potency [8]

COc1ccc(C2=NC(c3ccc(Cl)cc3)C(c3ccc(Cl)cc3)N2C(=O)N2CCNC(=O)C2)c(OC(C)C)c1 (stereo unspecified)
inactive: Potency [1] | Potency [2] | Potency [3] | Potency [4] | Potency [5] | Potency [6] | Potency [7] | Potency [8]

COc1ccc(C#Cc2ccc(C(=O)N3CCC[C@@H](CO)C3)cc2)cc1
inactive: Potency [1] | Potency [2] | Potency [3] | Potency [4] | Potency [5] | Potency [6] | Potency [7] | Potency [8]

CC1(C)OC[C@H](NC(=O)Nc2ccc(Br)cc2Br)[C@H](c2ccccc2)O1
inactive: Potency [1] | Potency [2] | Potency [3] | Potency [4] | Potency [5] | Potency [6] | Potency [7] | Potency [8]

Cc1cc(C)nc(SCC(=O)Nc2ncc(Cc3cccc4ccccc34)s2)n1
inactive: Potency [1] | Potency [2] | Potency [3] | Potency [4] | Potency [5] | Potency [6] | Potency [7] | Potency [8]

COC(=O)c1sccc1S(=O)(=O)Nc1ccc(Nc2ccccc2)cc1OC
inactive: Potency [1] | Potency [2] | Potency [3] | Potency [4] | Potency [5] | Potency [6] | Potency [7] | Potency [8]

COC1CC(=O)C23C(=O)NC(CC(C)C)C2C(C)C(C)=CC3/C=C(\C)CCCC1O (stereo unspecified)
inactive: Potency [1] | Potency [2] | Potency [3] | Potency [4] | Potency [5] | Potency [6] | Potency [7] | Potency [8]

C=C1C(=O)O[C@@H]2[C@H]1CCC(C)=C(CCC(=O)O)[C@@]2(C)O
inactive: Potency [1] | Potency [2] | Potency [3] | Potency [4] | Potency [5] | Potency [6] | Potency [7] | Potency [8]

CCN(CC)C(=O)C(c1ccccc1)N1CCN(c2ccc(NC(=O)c3ccccc3-c3cccnc3)cc2F)CC1 (stereo unspecified)
inactive: Potency [1] | Potency [2] | Potency [3] | Potency [4] | Potency [5] | Potency [6] | Potency [7] | Potency [8]

CCOc1ccc(-n2c(C(C)N(Cc3cccnc3)C(=O)Cc3ccc(F)c(C(F)(F)F)c3)nc3ncccc3c2=O)cc1 (stereo unspecified)
inactive: Potency [1] | Potency [2] | Potency [3] | Potency [4] | Potency [5] | Potency [6] | Potency [7] | Potency [8]

Nc1nc(OCc2cc(Br)cs2)c2[nH]cnc2n1
inactive: Potency [1] | Potency [2] | Potency [3] | Potency [4] | Potency [5] | Potency [6] | Potency [7] | Potency [8]

CCOC(=O)N1CCC(N2CCC[C@@H](NC(=O)c3ccccc3C)C2)CC1
inactive: Potency [1] | Potency [2] | Potency [3] | Potency [4] | Potency [5] | Potency [6] | Potency [7] | Potency [8]

Cc1cc2c(N3CCCC3)nc(N3CCCC3)nc2n1C
inactive: Potency [1] | Potency [2] | Potency [3] | Potency [4] | Potency [5] | Potency [6] | Potency [7] | Potency [8]

O=C(NC1CCC1)c1ccc(C#Cc2cccc(F)c2)nc1
inactive: Potency [1] | Potency [2] | Potency [3] | Potency [4] | Potency [5] | Potency [6] | Potency [7] | Potency [8]

O=C(Nc1ccc(-c2ccnc(Nc3ccc(N4CCOCC4)cc3)n2)cc1)C1CCCN1 (stereo unspecified)
inactive: Potency [1] | Potency [2] | Potency [3] | Potency [4] | Potency [5] | Potency [6] | Potency [7] | Potency [8]

CCOC(=O)c1cnn(-c2ccccc2)c1NC(=O)c1cc2nc(-c3ccco3)cc(C(F)(F)Cl)n2n1
inactive: Potency [1] | Potency [2] | Potency [3] | Potency [4] | Potency [5] | Potency [6] | Potency [7] | Potency [8]

O=C(Nc1ccccc1)N1CCN(c2nc(-c3ccccc3)ns2)CC1
inactive: Potency [1] | Potency [2] | Potency [3] | Potency [4] | Potency [5] | Potency [6] | Potency [7] | Potency [8]

NS(=O)(=O)c1ccc(N2CCN(CC[C@@H]3OCCc4ccccc43)CC2)cc1
inactive: Potency [1] | Potency [2] | Potency [3] | Potency [4] | Potency [5] | Potency [6] | Potency [7] | Potency [8]

CC(C)(F)CC(NC(c1ccc(-c2ccc(S(C)(=O)=O)cc2)cc1)C(F)(F)F)C(=O)NC1(C#N)CC1 (stereo unspecified)
inactive: Potency [1] | Potency [2] | Potency [3] | Potency [4] | Potency [5] | Potency [6] | Potency [7] | Potency [8]

COc1cc2ncc(-c3ccccc3)nc2cc1OC
active: Potency [5] 3.55 µM
inactive: Potency [1] | Potency [2] | Potency [3] | Potency [4] | Potency [6] | Potency [7] | Potency [8]

O=C(Nc1ccc(Cl)cc1)C1CCCN(C(=O)c2cccc(-c3ccco3)c2)C1 (stereo unspecified)
inactive: Potency [1] | Potency [2] | Potency [3] | Potency [4] | Potency [5] | Potency [6] | Potency [7] | Potency [8]

CC(C)n1c(=O)c(C(=O)NC2CC3CCC(C2)N3C[C@@H](O)CN(C)S(C)(=O)=O)cc2ccccc21 (stereo partly specified)
inactive: Potency [1] | Potency [2] | Potency [3] | Potency [4] | Potency [5] | Potency [6] | Potency [7] | Potency [8]

CCCCOC(=O)NS(=O)(=O)c1sc(CC(C)C)cc1-c1ccc(Cn2ccnc2)cc1
inactive: Potency [1] | Potency [2] | Potency [3] | Potency [4] | Potency [5] | Potency [6] | Potency [7] | Potency [8]

CC(C)c1noc(C2CCN(c3ncnc(Nc4ccc(S(C)(=O)=O)cc4F)c3[N+](=O)[O-])CC2)n1
inactive: Potency [1] | Potency [2] | Potency [3] | Potency [4] | Potency [5] | Potency [6] | Potency [7] | Potency [8]

CC(C)/C=C1\NC(=O)C(C(C)C)n2c1nc1ccccc1c2=O (stereo unspecified)
inactive: Potency [1] | Potency [2] | Potency [3] | Potency [4] | Potency [5] | Potency [6] | Potency [7] | Potency [8]

CC(C)Oc1ccc(-c2cnc3c(-c4ccnc5ccccc45)cnn3c2)cc1
inactive: Potency [1] | Potency [2] | Potency [3] | Potency [4] | Potency [5] | Potency [6] | Potency [7] | Potency [8]

O=C(NCC1(c2nc(-c3ccccc3)cs2)CCOCC1)c1cccc(-c2noc(C(F)(F)F)n2)c1
inactive: Potency [1] | Potency [2] | Potency [3] | Potency [4] | Potency [5] | Potency [6] | Potency [7] | Potency [8]

CC1(C)CCC2(C(=O)OC3OC(COC4OC(CO)C(O)C(O)C4O)C(O)C(O)C3O)CCC3(C)C(=CCC4C5(C)CCC(OC6OCC(O)C(O)C6O)C(C)(C)C5CCC43C)C2C1O (stereo unspecified)
inactive: activity change, negative = cytotoxicity [1] -1.3% [at 11.6 µM] | activity change, negative = cytotoxicity [2] 1.87% [at 11.6 µM] | activity change, negative = cytotoxicity [3] -6.34% [at 11.6 µM] | activity change, negative = cytotoxicity [4] 5.34% [at 11.6 µM] | activity change, negative = cytotoxicity [5] 20.6% [at 11.6 µM] | activity change, negative = cytotoxicity [6] -15.1% [at 11.6 µM] | activity change, negative = cytotoxicity [7] -7.3% [at 11.6 µM] | activity change, negative = cytotoxicity [8] -2.98% [at 11.6 µM]

CC(=O)O[C@@H]1CC2C(C)(C)C(=O)C=C[C@]2(C)C2CC[C@@]3(C)[C@H](c4ccoc4)OC(=O)[C@H]4O[C@]43[C@@]21C (stereo partly specified)
inactive: Potency [1] | Potency [2] | Potency [3] | Potency [4] | Potency [5] | Potency [6] | Potency [7] | Potency [8]

Cc1nc2c(C(F)(F)F)cccc2nc1-c1ccc(-c2cccc(S(C)(=O)=O)c2)cc1
inactive: Potency [1] | Potency [2] | Potency [3] | Potency [4] | Potency [5] | Potency [6] | Potency [7] | Potency [8]
